Here are results for 29 compounds from PubChem BioAssay (NCATS).

Results filed as inconclusive are left out. Unmarked numbers belong to inactive results. Calls follow the shape of the dose curve; as a rule, active = well fitted activation curve with a large enough effect; inconclusive = small, poorly fitted or top-dose-only effect; inactive = flat fitted curve, though single readings scatter.

This experiment can be described thus: Primary redox qHTS assay for identification of artifact compounds. (AID 1845223).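 Also: 0% = DMSO and 100% = reference compound.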 Conditions: Amplex Red/HRP redox cycling with DTT, fluorescence; series mostly up to 53.8 µM; redox activity (% of DA3003): at the top concentration. A digest of the protocol: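 Amplex Red (25 uM) and HRP (250 mU/mL) in HBSS, with compounds for 15 min, then 250 uM DTT for 30 min, room temperature, dark. Fluorescence 525/598 nm read; normalized to DMSO and 10 uM DA3003; Hill fit.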
Regarding `CC1(CO)CCCC2(C)C1C(OC(=O)c1ccccc1)C=C1C(=O)OCC12O` (centres undefined), the “redox activity (% of DA3003)” value is 11.7%.

In the case of `Cn1c(NC[C@@H](N)Cc2ccccc2)nc(-c2ccncc2)c(-c2ccc3ccccc3c2)c1=O`, the “redox activity (% of DA3003)” value was 8.99%.

Turning to `CCCCC(=O)N(Cc1ccc(-c2ccccc2-c2nn[nH]n2)cc1)C(C(=O)O)C(C)C` (centres undefined), the “redox activity (% of DA3003)” value is 1.09%.

In the case of `Nc1nc(NCC2CCC(CNS(=O)(=O)c3cccc4ccccc34)CC2)nc2ccccc12` (centres undefined), the “redox activity (% of DA3003)” value is -5.56%.

Consider `COc1ccc(NS(=O)(=O)c2sc3ccc(Cl)cc3c2C)cc1N1CCNCC1`, for which the “redox activity (% of DA3003)” value was 4.41%.

With `CCCCc1nc(Cl)c(CO)n1Cc1ccc(-c2ccccc2-c2nnn[nH]2)cc1`, the “redox activity (% of DA3003)” value is -0.499%.

For `CCC(=O)c1cc(-c2ccc(Cl)cc2)n(-c2ccc(S(N)(=O)=O)cc2)c1C`, the “redox activity (% of DA3003)” value was 1.35%.

Turning to `Cc1cc(N=Nc2ccc(S(=O)(=O)Nc3ccccn3)cc2)c(N)cc1O`, the “redox activity (% of DA3003)” value is 10.3%.

`Cc1nnsc1C(=O)Nc1ccc(-n2nc(C(F)(F)F)cc2C(F)(F)F)cc1`: the “redox activity (% of DA3003)” value was -1.11%.

`Cc1cc(C)c(NC(=O)N(Cc2ccc3c(c2)Cc2ccccc2-3)C2CCCCCC2)c(C)c1`: the “redox activity (% of DA3003)” value is -1.01%.

Regarding `Fc1ccccc1CNCc1ccc(-c2ccnc3[nH]ccc23)cc1`, the “redox activity (% of DA3003)” value was -8.68%.

For `CN(Cc1ccc(C(=O)O)cc1)c1ccc(OCc2c(-c3c(Cl)cccc3Cl)noc2C2CC2)nc1C(F)(F)F`, the “redox activity (% of DA3003)” value is -1.09%.

Regarding `Cc1nc(C)c2c(n1)N(Cc1ccc(-c3ccccc3-c3nn[nH]n3)cc1)C(=O)CC2`, the “redox activity (% of DA3003)” value is 16.6%.

As for `N#C[C@@H]1C[C@@H]2C[C@@H]2N1C(=O)[C@@H](N)C12CC3CC(CC(O)(C3)C1)C2`, the “redox activity (% of DA3003)” value is -1.25%.

As for `CCCCOc1ccc(-c2cncc(C(=O)NCc3cccnc3N3CCOCC3)c2)cc1Cl`, the “redox activity (% of DA3003)” value was -5.18%.

For `C=CC(=O)N1CCN(C(=O)c2cc(-c3cc(Cl)ccc3Cl)c(Cl)cc2OC)CC1`, the “redox activity (% of DA3003)” value was 7.17%.

On to `CC[C@H]1OC(=O)[C@H](C)[C@@H](O[C@H]2C[C@@](C)(OC)[C@@H](O)[C@H](C)O2)[C@H](C)[C@@H](O[C@@H]2O[C@H](C)C[C@H](N(C)C)[C@H]2O)[C@](C)(O)C[C@@H](C)/C(=N/OCOCCOC)[C@H](C)[C@@H](O)[C@]1(C)O`, for which the “redox activity (% of DA3003)” value was 1.39%.

In the case of `C[C@@H](O[C@H]1OCCN(Cc2n[nH]nc2CN(C)C)[C@H]1c1ccc(F)cc1)c1cc(C(F)(F)F)cc(C(F)(F)F)c1`, the “redox activity (% of DA3003)” value was -4.74%.

For the compound `Cc1cc(CN)cc(C)c1NC(=O)c1ccc(-c2cc(Cl)ccc2Cl)o1`, the “redox activity (% of DA3003)” value is 17.3%.

As to `CCCCc1nc(C)c(CC(=S)N(C)C)c(=O)n1Cc1ccc(-c2ccccc2-c2nn[nH]n2)cc1`, the “redox activity (% of DA3003)” value was 6.11%.

With `CC1(C)SC2C(NC(=O)[C@H](C(=O)O)c3ccsc3)C(=O)N2C1C(=O)O` (some centres undefined), the “redox activity (% of DA3003)” value is 1.53%.

Consider `Cc1cc(C)c(-c2csc(NC(=O)c3ccccc3)n2)c(C)c1`, for which the “redox activity (% of DA3003)” value is -5.04%.

As for `COc1c(N2CC3CCCNC3C2)c(F)cc2c(=O)c(C(=O)O)cn(C3CC3)c12` (centres undefined), the “redox activity (% of DA3003)” value was -0.802%.

Take `COc1cc(N2CCN(C(C)=O)CC2)ccc1Nc1ncc(Cl)c(Nc2ccc(N3CCN(C(C)=O)CC3)cc2OC)n1`: the “redox activity (% of DA3003)” value was -2.23%.

`CN(CC(=O)N(Cc1ccc(C2CCCCC2)cc1)c1ccc(C(=O)O)cc1)S(=O)(=O)c1c(F)c(F)c(F)c(F)c1F`: the “redox activity (% of DA3003)” value is 14.5%.

As for `CC1OC2O[C@H]3[C@@H](OCC(O)[C@H]3O)OC(=O)C34CCC(C)(C)CC3C3=CCC5C6(C)CC(O)C(OC7OC(CO)C(O)C(O)C7O[C@@H]7OC[C@H](OC(=O)CC(C)(O)CC(=O)OC1C(OC1OCC(O)C(O)C1O)C2O)[C@@H](O)[C@H]7O)C(C)(CO)C6CCC5(C)C3(C)CC4` (some centres undefined), the “redox activity (% of DA3003)” value is 11.8% [at 25.6 µM].

With `COCCNCc1ccc(-c2cc3nccc(Oc4ccc(NC(=S)NC(=O)Cc5ccc(F)cc5)cc4F)c3s2)nc1`, the “redox activity (% of DA3003)” value was -11.3%.

Regarding `Cc1cc(CS(=O)(=O)c2ccccc2)cc(OCc2ccc(CN3CCC[C@@H]3CO)cc2)c1`, the “redox activity (% of DA3003)” value is 7.04%.

`Cc1ccn(-c2cc(Cl)ccc2[C@@H](Oc2cc(-c3ccc(C[C@H](N)C(=O)O)cc3)nc(N)n2)C(F)(F)F)n1`: the “redox activity (% of DA3003)” value is 5.52%.
